# Source: PubChem
# ALDH1A1 inh – inhibitors of human aldehyde dehydrogenase 1A1. P00352. Purified ALDH1A1, NADH fluorescence, propionaldehyde substrate. Potency, µM (titrated, usually from 75.3 µM), inactives show top-dose activity, negative = inhibition, usual class: inhibitors. actives 7.3% (n = 220,000). AID 1030; active means well fitted inhibition curve with a large enough effect, not every such curve was filed as active; inconclusive means small, poorly fitted or top-dose-only effect, or another doubt; inactive means no such curve, though single readings can be large or run the other way;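 further: plate controls were no enzyme wells and a reference inhibitor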
# Sfp inh – Sfp phosphopantetheinyl transferase inhibition. Q9F4F7. Biochemical Sfp PPTase activity, qHTS. Potency, µM, inactives show largest response in the series, negative = inhibition, most hits filed as inhibitors. actives 3.5% (n = 310,000);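 further: the enzyme is Sfp with the accession as filed and its product quenches rhodamine fluorescence; 0% = enzyme reaction without inhibitor and -100% = no enzyme wells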
#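 With Hepes-Na pH 7.6 buffer containing 10 mM MgCl2, Sfp (15 nM) modified BHQ-2-YbbR (12.5 uM) using rhodamine-CoA (5 uM). Two reads 30 minutes apart at 525/598 nm yielded each well's rate.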
# VP16 counter – inhibits Gal4-VP16 luciferase reporter, ROR gamma counter-screen. Drosophila S2 Gal4-VP16 UAS-luciferase, luminescence, 20 h. Potency, µM (doses to about 53.6 µM), inactives show at the highest dose activity, negative = inhibition, usual class: inhibitors. actives 3.5% (n = 310,000). AID 2546;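 further: Gal4-VP16 expression switched on by copper sulfate through the metallothionein promoter; nearly all actives have a fitted effect of over 50% in size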
# RORg inh – inhibitors of mouse ROR gamma transcriptional activity; Drosophila S2 Gal4-RORgamma UAS-luciferase reporter, 20 h; Potency, µM (highest dose often 53.6 µM), for the others: top-dose activity change, negative = inhibition, most hits filed as inhibitors; actives 5.4% (n = 310,000); further: nearly all actives have a fitted effect of over 60% in size
# Target sequence (P51450 whole entry, looked up, the tested form may be a part): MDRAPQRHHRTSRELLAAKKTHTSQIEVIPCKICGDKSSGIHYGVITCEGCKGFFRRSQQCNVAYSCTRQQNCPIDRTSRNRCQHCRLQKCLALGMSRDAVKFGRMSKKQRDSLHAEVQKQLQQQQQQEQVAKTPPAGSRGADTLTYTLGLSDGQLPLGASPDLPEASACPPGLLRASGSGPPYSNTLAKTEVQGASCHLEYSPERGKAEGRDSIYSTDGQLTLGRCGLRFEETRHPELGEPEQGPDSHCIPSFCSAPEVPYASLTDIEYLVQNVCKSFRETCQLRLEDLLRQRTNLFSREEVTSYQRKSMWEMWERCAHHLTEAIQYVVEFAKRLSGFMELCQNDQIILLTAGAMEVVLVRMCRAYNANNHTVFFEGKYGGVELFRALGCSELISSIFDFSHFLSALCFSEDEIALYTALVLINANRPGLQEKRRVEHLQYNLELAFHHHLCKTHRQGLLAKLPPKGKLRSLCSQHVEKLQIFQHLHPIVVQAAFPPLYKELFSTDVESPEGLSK
#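 ROR gamma transcriptional activity was tracked as Gal4-UAS luciferase output in stably transfected Drosophila Schneider cells, with compound added 1 hr before 700 uM copper sulfate induction and a 20 hr ambient-temperature incubation.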
# PLK1 PBD block – blocks phosphopeptide binding to human PLK1 polo-box domain; Potency, µM, inactives show max response, negative = inhibition, usual class: inhibitors; P53350; Plk1 PBD binding of FITC phosphopeptide, fluorescence polarization; actives 2.8% (n = 360,000); further: series mostly up to about 57 µM; nearly all actives have a fitted effect of over 65% in size
# * marks the source's active call; other numbers are inactive results; u = inconclusive; x = no result shown; [ ] = another dose, or the depositor's remark. An excerpt weighted towards active compounds, which were near 12% of everything screened. Unless noted, the call rests on the fitted dose curve; in most records, active means well fitted curve in the direction sought with a large enough effect; inconclusive means small, poorly fitted or top-dose-only effect, or another doubt; inactive means no such curve, though single readings can be large; an effect the other way counts as inactive or inconclusive. Unless noted, on the % scale 0 is the no-effect control and ±100 the full control effect; potency means the concentration at half of the fitted maximal effect.
SMILES,ALDH1A1 inh,Sfp inh,VP16 counter,RORg inh,PLK1 PBD block
Cn1cnnc1SCC(=O)c1cc2ccccc2o1,u,-6%,u,13%,u
CN1CCN(S(=O)(=O)c2ccc(NC(=O)COc3ccccc3)cc2)CC1,3%,8%,4%,-4%,-10%
Cc1ccc(CCNC(=O)c2cccc(N3CCCC3=O)c2)cc1,x,9%,0%,6%,-8%
COc1ccc(NCc2c(O)ccc3ccccc23)cc1,1.6µM*,x,x,x,x
CCC1(c2ccccc2)NC(=S)N(c2cccc(C)c2C)N1 (configuration not stated),u,u,7.9µM*,1.3µM*,-10%
COc1ccc(CN2CSC(=S)N(Cc3ccc(OC)cc3)C2)cc1,u,1%,18µM*,6.3µM*,0%
CO/N=C\CC(=O)Nc1ccc(F)cc1,0%,10%,-4%,-13%,6%
OC[C@@H]1CN(Cc2ccc(Cl)cc2)C[C@H](n2cnc3c(NCc4ccc(F)cc4)ncnc32)O1,x,x,x,x,-3%
CNc1ccnc(-c2cccc(NS(C)(=O)=O)c2)n1,20%,25%,0%,8%,x
O=C(N=Nc1c(O)n(Cc2ccccc2)c2ccccc12)c1ccc(O)cc1,13µM*,8%,-26%,u,-2%
CCCCCCCCCCCCCCCCOCCOCCOCCOCCOCCOCCOCCOCCOCCOCCOCCOCCOCCOCCOCCOCCOCCOCCOCCOCCO,x,50µM*,u,u,x
Cc1nnc(N/N=C/c2ccc(Br)cc2)n1N,x,u,u,u,-5%
COc1ccc(NS(=O)(=O)c2cc(-c3nnnn3C)ccc2OC)cc1,0.79µM*,11%,-5%,-9%,-2%
O=C(NC1CCCCCC1)c1ccc2c(=O)n3c(nc2c1)CCCCC3,10µM*,-5%,-1%,12%,-4%
CCN(CC)S(=O)(=O)c1ccc(N2CCOCC2)c(NC(=O)c2ccccc2)c1,u,-4%,-11%,31%,-5%
COc1ccc(N=C2SC(CC(=O)Nc3ccccc3F)C(=O)N2Cc2ccco2)cc1 (configuration not stated),2.5µM*,2%,-9%,u,2%
O=C(CCN1CCOCC1)NNC(=S)NC(=O)c1ccc(Br)cc1,u,-8%,u,11µM*,-25%
O=C(NC(=S)N1CCN(Cc2ccc3c(c2)OCO3)CC1)c1cccc(Br)c1,u,6%,0.63µM*,0.56µM*,2%
COc1cccc(C=NNC(=S)NN=Cc2cccc(OC)c2OC)c1OC,x,x,x,x,-6%
Nc1nc(Sc2ccc(C(F)(F)F)cc2[N+](=O)[O-])n[nH]1,11%,11%,25%,13%,-6%
CCc1ccc2c(CN3CCN(S(=O)(=O)c4cccs4)CC3)cc(=O)oc2c1,13µM*,8%,-10%,41%,-13%
Cn1cc(C=CC(=O)O)c2nccnc21,x,x,x,x,-3%
CN1CCN(S(=O)(=O)c2cccc(C(=O)Nc3sc4c(c3C(N)=O)CCCC4)c2)CC1,u,56µM*,1%,4%,-10%
CC1(C)C(=O)C=C(N2CCCCC2)c2ccccc21,x,x,x,x,-9%
O=C(NNc1ccc([N+](=O)[O-])cc1)C1CC1c1ccccc1 (configuration not stated),10µM*,-6%,-4%,31%,u
SMILES,ALDH1A1 inh,Sfp inh,VP16 counter,RORg inh,PLK1 PBD block
COc1ccc(C(C)=O)cc1CSc1nc2ccccc2o1,u,u,u,-19%,-15%
CCCN1C(=O)C(O)(CC(=O)c2cccc(OC)c2)c2ccccc21 (configuration not stated),4.5µM*,-19%,14µM*,-17%,-24%
Oc1ccc(C[C@H]2CNC(=S)N2CC2CCCN2C[C@H](Cc2ccccc2)N2C[C@H](Cc3ccc(O)cc3)N(CC3CCCCC3)C2=S)cc1 (some centres not stated),x,x,x,x,2%
COc1ccccc1CNC(=S)Nc1ccc2nc(N3CCN(C)CC3)cc(C)c2c1,-18%,56µM*,-3%[10 µM],9%,-5%
Cc1cccc(C(=O)N(Cc2ccc(C)o2)C2CCS(=O)(=O)C2)c1 (configuration not stated),x,6%,5%,-39%,4%
O=C(/C=C/c1cccc(O)c1)c1cccnc1,1%,-26%,u,8.9µM*,u
C=CCn1c(CSCc2ccccc2)nnc1SCC(=O)N1CCN(c2ccccc2)CC1,0.79µM*,u,u,28µM*,-6%
CC1(C(=O)Nc2ccccc2Br)CCN1C(=O)Cc1ccccc1Cl (configuration not stated),x,x,x,x,-5%
CC1CCc2nc3ccc(S(=O)(=O)N4CCC(C(=O)NC5CCCC5)CC4)cc3c(C(=O)O)c2C1 (configuration not stated),40µM*,-5%,-9%,0%,1%
CC(C)c1ccc(/C=C/C2=NNC(=O)CC2)cc1,-3%,11%,-13%,u,9.5µM*
COc1ccc(C2CC3(CC(C)(C)NC(=O)N3)Oc3cc(O)ccc32)cc1 (configuration not stated),4%,-3%,21%,u,1%
CCc1cccc(CC)c1NC(=S)Nc1ccccc1,3%,16%,u,13µM*,-12%
O=C(O)c1ccc(N/N=C/c2cc(Br)cs2)cc1,x,2%,1µM*,6.3µM*,-12%
O=C(Nc1ccc(F)cc1)c1ccc(COc2ccccc2)cc1,3%,29%,3%,-13%,27µM*
CCCCN(C(=O)c1[nH]c(C)c(C(=O)OCC)c1C)c1c(N)n(CCCC)c(=O)[nH]c1=O,x,x,x,x,-8%
Cc1ccc(C(=O)C[n+]2cc(Br)cc(Br)c2)cc1[N+](=O)[O-],16µM*,-4%,15%,-3%,-22%
O=C(CC[C@H]1O[C@@H](n2cnc3c(NC(=O)c4ccccc4)ncnc32)[C@H](O)[C@@H]1O)NCCc1cc2ccccc2[nH]1,x,x,x,x,-13%
CN(C)c1ccc(C(CNC(=O)c2ccc(C#N)cc2)c2c[nH]c3ccccc23)cc1 (configuration not stated),14µM*,16%,0%,6%,4%
CC(=O)N1CCc2cc(C(=O)CN3CCN(C(=O)c4ccco4)CC3)ccc21,11µM*,18µM*,9%,u,-13%
O=C(NC(=S)NCCN1CCOCC1)c1cccc(Cl)c1,6%,14%,u,11µM*,-4%
COC(=O)[C@@]12C[C@@H](CC(=O)N3CCC(c4ccccc4)CC3)C(=O)N(Cc3ccc4c(c3)OCO4)C1=CCC(C)(C)C2,x,x,x,x,1%
CC(C)(C)C(=O)c1c(N)[nH]c(C(=O)c2ccccc2)c1-c1cc2ccccc2nc1Cl,x,x,x,x,-16%
O=C(Cc1cccc2ccccc12)N/N=C/c1ccc(Sc2cccc3cccnc23)o1,u,-5%,u,u,x
CCCc1cc(=O)[nH]c(SCC(=O)CSc2nc(CCC)cc(=O)[nH]2)n1,14µM*,56µM*,-1%,-31%,-16%
